# The supplement of paper PMC11732987, “Enantioselective OTUD7B fragment discovery through chemoproteomics screening and high-throughput optimisation” (Communications Chemistry, 2025)
# Unmarked numbers belong to inactive results.
# Biological target: T1, VCPIP1 (UniProt Q96JH7)
# T1 sequence (whole entry): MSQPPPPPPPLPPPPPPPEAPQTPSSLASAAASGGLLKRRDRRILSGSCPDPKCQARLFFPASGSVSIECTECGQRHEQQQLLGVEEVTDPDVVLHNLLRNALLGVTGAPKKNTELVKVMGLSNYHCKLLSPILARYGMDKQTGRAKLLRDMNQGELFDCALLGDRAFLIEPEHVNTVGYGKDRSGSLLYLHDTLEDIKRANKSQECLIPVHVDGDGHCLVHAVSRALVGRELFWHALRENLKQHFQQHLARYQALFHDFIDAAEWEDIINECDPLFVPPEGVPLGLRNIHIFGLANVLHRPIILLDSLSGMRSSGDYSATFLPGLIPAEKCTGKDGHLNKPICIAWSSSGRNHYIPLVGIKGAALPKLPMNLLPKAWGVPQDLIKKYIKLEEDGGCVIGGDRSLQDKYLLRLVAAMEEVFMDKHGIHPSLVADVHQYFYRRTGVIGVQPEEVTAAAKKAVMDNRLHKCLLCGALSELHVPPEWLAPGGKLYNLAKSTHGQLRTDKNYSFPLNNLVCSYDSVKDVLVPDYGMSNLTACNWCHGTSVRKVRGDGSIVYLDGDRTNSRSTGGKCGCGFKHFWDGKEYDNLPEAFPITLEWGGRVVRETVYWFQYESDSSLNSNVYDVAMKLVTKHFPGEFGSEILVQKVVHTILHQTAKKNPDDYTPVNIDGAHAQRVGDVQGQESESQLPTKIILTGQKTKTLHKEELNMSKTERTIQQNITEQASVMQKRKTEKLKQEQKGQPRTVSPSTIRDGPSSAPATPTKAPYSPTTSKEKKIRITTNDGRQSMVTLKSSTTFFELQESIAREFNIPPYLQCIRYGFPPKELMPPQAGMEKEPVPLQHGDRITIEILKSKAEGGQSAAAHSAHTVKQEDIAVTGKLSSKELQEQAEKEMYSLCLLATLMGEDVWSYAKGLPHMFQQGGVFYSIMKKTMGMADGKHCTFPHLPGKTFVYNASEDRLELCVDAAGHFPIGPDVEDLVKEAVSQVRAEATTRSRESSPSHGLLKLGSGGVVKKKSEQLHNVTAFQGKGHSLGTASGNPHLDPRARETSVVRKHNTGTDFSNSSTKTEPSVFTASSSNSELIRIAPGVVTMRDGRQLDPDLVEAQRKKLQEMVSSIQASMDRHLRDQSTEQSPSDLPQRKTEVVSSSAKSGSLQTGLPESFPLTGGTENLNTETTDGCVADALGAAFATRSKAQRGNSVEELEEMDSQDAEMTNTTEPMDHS
# Test: log2 ratio of Biotin-Ahx-Ub-VS probe labelling (fragment/DMSO); higher = less target engagement (more negative = stronger competition), active = hit call of the paper (q ≤ 0.05, log2 ratio ≤ -1)
# Details: compound concentration: 200 uM; treatment time: 3 h
# Method: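 Competitive ABPP in HEK293T cell lysate. Lysates were treated with each chloroacetamide fragment at 200 µM for 3 h, then with Biotin-Ahx-Ub-VS (0.5 µM, 1 h), NeutrAvidin-enriched and analysed by diaPASEF LC-MS/MS. Protein LFQ was median-normalised; average log2 ratio is fragment/DMSO from an unpaired t-test (n=3 treated, n=44 DMSO). Hits: q ≤ 0.05, log2 ratio ≤ -1, unique peptides ≥ 2.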
row,Compound,log2 ratio of Biotin-Ahx-Ub-VS probe labelling
1,O=C(CCl)Nc1ccc(F)cc1F,-0.736
2,Cl.O=C(CCl)N1CCc2ncncc2C1,-0.0226
3,O=C(CN1CCN(C(=O)CCl)CC1)Nc1cccc(F)c1,-0.698
4,O=C(CCl)NC1CCC(C(F)(F)F)CC1 (configuration not stated),-1.35 (active)
5,O=C(CCl)N1CCOC(c2cccc(F)c2)C1 (configuration not stated),-1.67 (active)
6,CC(NC(=O)CCl)c1ccc2[nH]ncc2c1 (configuration not stated),-2.26 (active)
7,O=C(CCl)NC1CCN(C(=O)C2CCCCC2)CC1,-0.826
